Source: PubChem BioAssay (NCATS)
Records with an inconclusive call do not appear. Calls of active or inactive are those of the source. Calls come from the whole dose curve.

target: Atrial natriuretic peptide receptor 1 (Homo sapiens) (UniProt P16066); assay: Natriuretic polypeptide receptor (hNpr1) antagonism - Pilot CMLD screen (AID 1347052); settings: HEK293 hNpr1 GloSensor cGMP luminescence, ANP-stimulated; series mostly up to 9.22 µM;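 note: HEK293 cells with hNpr1 stimulated by hNppA peptide at 0.1 nM; cGMP level read as GloSensor luciferase luminescence after agonist stimulation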
Sequence (P16066 whole entry, looked up): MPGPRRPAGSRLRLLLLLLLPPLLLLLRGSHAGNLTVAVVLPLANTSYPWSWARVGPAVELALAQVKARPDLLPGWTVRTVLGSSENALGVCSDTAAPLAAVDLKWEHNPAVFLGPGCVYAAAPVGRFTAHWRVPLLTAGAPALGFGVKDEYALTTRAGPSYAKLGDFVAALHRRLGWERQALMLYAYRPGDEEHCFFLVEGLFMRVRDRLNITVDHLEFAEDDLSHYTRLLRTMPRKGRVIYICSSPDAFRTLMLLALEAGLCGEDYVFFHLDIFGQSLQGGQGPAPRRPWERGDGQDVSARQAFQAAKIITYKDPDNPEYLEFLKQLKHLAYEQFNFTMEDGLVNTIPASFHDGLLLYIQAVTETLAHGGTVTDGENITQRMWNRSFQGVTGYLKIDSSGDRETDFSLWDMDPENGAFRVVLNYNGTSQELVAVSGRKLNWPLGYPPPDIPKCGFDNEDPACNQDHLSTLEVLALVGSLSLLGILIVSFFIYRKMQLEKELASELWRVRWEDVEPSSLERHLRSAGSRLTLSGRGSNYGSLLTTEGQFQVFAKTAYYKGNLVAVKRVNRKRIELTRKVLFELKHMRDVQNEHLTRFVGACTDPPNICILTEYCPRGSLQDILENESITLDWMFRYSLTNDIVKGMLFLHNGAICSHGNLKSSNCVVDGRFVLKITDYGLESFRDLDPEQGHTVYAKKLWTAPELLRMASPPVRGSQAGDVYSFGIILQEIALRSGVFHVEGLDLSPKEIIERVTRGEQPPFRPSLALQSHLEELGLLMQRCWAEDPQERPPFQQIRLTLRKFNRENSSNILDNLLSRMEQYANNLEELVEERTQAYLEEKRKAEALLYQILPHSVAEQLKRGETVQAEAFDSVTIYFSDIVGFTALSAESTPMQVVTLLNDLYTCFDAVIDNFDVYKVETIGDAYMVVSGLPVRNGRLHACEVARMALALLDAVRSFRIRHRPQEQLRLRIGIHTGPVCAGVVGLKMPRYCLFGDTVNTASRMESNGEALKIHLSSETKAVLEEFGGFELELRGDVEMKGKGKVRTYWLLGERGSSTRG

Potency, inactive:
Cc1ccccc1Nc1oc(-c2ccccc2)nc1-c1ccccc1F
COC(=O)CCC(=O)OC1(C)C(=O)C=C2C=C(C3CC3)N(CCCOC(C)C)C=C2C1=O (centres undefined)
C[C@@H]1C[C@H]2[C@@H](Cc3ccccc3)C(=O)N3[C@@H](C[C@@H](C)[C@@H]3c3ccccc3)[C@@H](Cc3ccccc3)C(=O)N2[C@H]1c1ccccc1
COC(=O)C1=C(C(=O)OC)[C@@H]2N(C)c3ccccc3[C@@]23C[C@@H](CO)N(C(=O)NC2CCCC2)C3=N1
Cc1ccccc1Nc1oc(-c2ccccc2)nc1-c1cccc2ccccc12
c1ccc(-c2nc(-c3cccs3)c(NC3CCCCC3)o2)cc1
COC(=O)C1=C(C(=O)OC)[C@@H]2N(C)c3ccccc3[C@@]23C[C@@H](CO)N(C(=O)Nc2ccc(C(F)(F)F)cc2)C3=N1
FC(F)(F)c1cc(NC(=S)Nc2ccc3cc4ccccc4cc3c2)cc(C(F)(F)F)c1
COCOc1cc(OC)ccc1C(=O)C=Cc1ccc2c(c1)OCO2
COC(=O)N1C(C=Cc2ccc3c(c2)OCO3)=Cc2ccccc2C1CC(C)=O (centres undefined)
CC(CCN1CCCc2nc(C)c(C)cc21)=NO[C@@H](C)CN1CCCCc2nc(C)c(C)cc21
CC1=CC[C@@H](COc2ccccc2)O[C@@]2(C1)C(=O)N(Cc1ccc(Br)cc1)c1cccc(Br)c12
COc1cccc([C@H]2Oc3ccc(OC)cc3C(=NO[C@@H](C)CN3CCCCc4nc(C)c(C)cc43)[C@H]2O)c1
CCOC(=O)CN1C(=O)[C@@]2(CC(C)=CC[C@@H](COc3ccccc3)O2)c2c(Br)cccc21
COC(=O)C(C(=O)OC)C1OC23CN(S(=O)(=O)c4ccc(C)cc4)C=CC2(C)C3c2ccccc21 (centres undefined)
CC1=CC[C@@H](COc2ccccc2)O[C@@]2(C1)C(=O)N(Cc1ccccc1C(F)(F)F)c1cccc(Br)c12
C=CCC12C=C(OC)C(=O)C(C1=O)C(c1ccc(OC)cc1)C2C (centres undefined)
COC(=O)C1=C(C)N(Cc2ccccc2)C(=NCC(C)C)NC1c1cccc(C(F)(F)F)c1 (centres undefined)
O=C(N[C@H](c1ccccc1)C1CCCC=C1c1ccccc1)C(F)(F)F (some centres undefined)
CC1=CC[C@@H](COc2ccccc2)O[C@@]2(C1)C(=O)N(Cc1ccc(F)cc1)c1cccc(Br)c12
CCN1C(=S)NC(c2cccc(C(F)(F)F)c2)C(C(=O)OC)=C1C (centres undefined)
COc1ccc([C@@H](NC(=O)C(F)(F)F)C2CCCC=C2c2ccccc2)cc1OC (some centres undefined)
CN1c2ccccc2[C@@]2(O)C(=O)[C@@]1(C)[C@H]1Cc3ccccc3[C@H]12
FC(F)(F)c1ccc(-c2nc(-c3ccccc3)oc2NCc2ccccc2)cc1
CC(C)=CCCC(C)=CCN1C(=O)[C@@]2(CC(C)=CC[C@@H](C)O2)c2c(Br)cccc21
CCc1cc2c(nc1CC)CCN(CCC(C)=NOC[C@@H](C)[C@H](OCc1ccccc1)C(C)C)C2
CC(CCN1CCCCc2nc(C)c(C)cc21)=NO[C@H](C)CN1CCCc2nc(C)c(C)cc21
C[C@@H]1CC2=CCCC2[C@]2(O1)C(=O)N(Cc1ccc(F)cc1)c1cccc(Br)c12 (some centres undefined)
CCCCC1=CC2=CC(=O)C(C)(OC(=O)CCc3ccccc3)C(=O)C2=CO1 (centres undefined)
COc1cc2c(c(OC)c1OC)[C@@]1(c3ccccc3)CCCCC[C@H]1[C@@H]2NC(=O)C(F)(F)F
Cc1cc(C)cc(-c2cc3c(c(-c4c(O)c(-c5cc(C)cc(C)c5)cc5c4CCCC5)c2O)CCCC3)c1
COC(=O)C1=C(C)N(Cc2ccccc2)C(=NCCc2cccs2)NC1c1cccc(C(F)(F)F)c1 (centres undefined)
Cc1ccccc1Nc1oc(-c2ccccc2)nc1-c1cccs1
COC(=O)c1ccc(CN2C(=O)[C@@]3(CC(C)=CC[C@@H](COc4ccccc4)O3)c3ccccc32)cc1
CC[C@@]12C=C(C=Cc3ccccc3)[C@](CC)(C1)[C@H](c1ccccc1)CC2=O
CC(C)(C)Nc1oc(-c2ccccc2)nc1-c1cccc2ccccc12
COc1ccc([C@]23Cc4ccccc4[C@H](O2)C2=C(CC4(CCCCC4)OC2=O)O3)cc1
COCOc1ccc(Br)cc1C(=O)C=Cc1ccc2c(c1)OCO2
COC(=O)[C@@H]1CC[C@H](C)[C@@H](c2ccc(C)cc2)N1C(=O)c1ccc(C=NO[C@@H](C)c2cn([C@H](CO)Cc3ccccc3)nn2)cc1
